Compounds without any hit were thinned out: in the full panel of roughly 83,000, 20% have a hit.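 Cell lines were cultured in 96-well plates, exposed to a single compound concentration, and assessed for percent growth 48 hours later.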 The source made the active and inactive calls. Rule for the calls: active = growth percent below 10; inactive = the rest.
Legend:
Assay in all cases: NCI-60 one-dose screen, 48 h (100 = growth as untreated, 0 = no growth, -100 = all killed)
Details in all cases: 10 µM unless noted
DU-145 prostate = system: DU-145 prostate
K-562 leukemia = system: K-562 leukemia
MALME-3M melanoma = system: MALME-3M melanoma
MDA-MB-231 breast = system: MDA-MB-231 breast
SF-268 CNS = system: SF-268 CNS
SF-295 CNS = system: SF-295 CNS
SF-539 CNS = system: SF-539 CNS
UACC-257 melanoma = system: UACC-257 melanoma
M14 melanoma = system: M14 melanoma
HCT-15 colon = system: HCT-15 colon
HT29 colon = system: HT29 colon
SNB-75 CNS = system: SNB-75 CNS
SNB-19 CNS = system: SNB-19 CNS
U251 CNS = system: U251 CNS
PC-3 prostate = system: PC-3 prostate
SK-MEL-5 melanoma = system: SK-MEL-5 melanoma
UACC-62 melanoma = system: UACC-62 melanoma
LOX IMVI melanoma = system: LOX IMVI melanoma
SK-MEL-28 melanoma = system: SK-MEL-28 melanoma

Measured: growth

CC1(C)[C@H](O)CC[C@]2(C)[C@@H]1CC[C@@]13C[C@@H](CC[C@H]12)[C@@](O)(CO)C3
inactive: DU-145 prostate 117% | K-562 leukemia 104% | MALME-3M melanoma 111% | MDA-MB-231 breast 114% | SF-268 CNS 108% | SF-295 CNS 103% | SF-539 CNS 106% | UACC-257 melanoma 107% | HCT-15 colon 105% | HT29 colon 112% | SNB-75 CNS 102% | SNB-19 CNS 99.7% | U251 CNS 108% | PC-3 prostate 111% | SK-MEL-5 melanoma 101% | UACC-62 melanoma 105% | LOX IMVI melanoma 103% | SK-MEL-28 melanoma 108%
active: M14 melanoma -30.7%

COc1ccc(CNC(=O)COc2ccc(/C=N/Nc3nc4ccccc4s3)cc2)cc1
inactive: K-562 leukemia 34.8% | MALME-3M melanoma 24.1% | MDA-MB-231 breast 10.2% | SF-268 CNS 19.9% | SF-295 CNS 47.4% | SF-539 CNS 21.1% | UACC-257 melanoma 53.8% | M14 melanoma 54% | HCT-15 colon 31% | HT29 colon 35.5% | SNB-19 CNS 36.8% | U251 CNS 21.6% | PC-3 prostate 15.5% | SK-MEL-5 melanoma 23.6% | UACC-62 melanoma 34% | LOX IMVI melanoma 46.5% | SK-MEL-28 melanoma 35.2%
active: DU-145 prostate -49.1% | SNB-75 CNS -2.77%

O=C(/C=C\c1ccc(OCCCCCC[P+](c2ccccc2)(c2ccccc2)c2ccccc2)cc1)c1ccc2c(c1)OCCO2
active: DU-145 prostate 6.93% | K-562 leukemia 2.43% | MALME-3M melanoma -15.3% | MDA-MB-231 breast 2.28% | SF-268 CNS -4.06% | SF-295 CNS -17.4% | SF-539 CNS 3.93% | UACC-257 melanoma -5.23% | M14 melanoma -3.09% | HT29 colon -17.5% | SNB-75 CNS -40.4% | U251 CNS -58.5% | PC-3 prostate 6.58% | SK-MEL-5 melanoma -98.3% | UACC-62 melanoma -18.1% | LOX IMVI melanoma -68.2% | SK-MEL-28 melanoma -0.666%
inactive: HCT-15 colon 22% | SNB-19 CNS 16.2%

COc1cccc2c1C(=O)c1c(O)c3c(c(O)c1C2=O)C[C@@](O)(C(=O)CO)C[C@@H]3O[C@H]1C[C@H](N)[C@@H](O)[C@H](C)O1
inactive: HCT-15 colon 40.5% | SNB-19 CNS 10%
active: DU-145 prostate -26.8% | K-562 leukemia 1.44% | MALME-3M melanoma -50.7% | MDA-MB-231 breast 1.94% | SF-268 CNS -15.4% | SF-295 CNS -16.1% | SF-539 CNS -23.9% | UACC-257 melanoma -49.3% | M14 melanoma -47.4% | HT29 colon -14.8% | SNB-75 CNS -66.2% | U251 CNS 3.07% | PC-3 prostate -0.191% | SK-MEL-5 melanoma -83.1% | UACC-62 melanoma -64.4% | LOX IMVI melanoma 0.955% | SK-MEL-28 melanoma -34.7%

COc1ccc(C(O)c2cc3c(N)c(C(=O)Nc4ccccc4)sc3nc2C)cc1 (centres undefined)
inactive: MALME-3M melanoma 48.5% | SF-268 CNS 28.3% | UACC-257 melanoma 49.4% | M14 melanoma 14.3% | SNB-19 CNS 24.6% | PC-3 prostate 17.4% | UACC-62 melanoma 19.6% | LOX IMVI melanoma 34.6% | SK-MEL-28 melanoma 68.1%
active: DU-145 prostate 2.39% | K-562 leukemia 3.59% | MDA-MB-231 breast -11.2% | SF-295 CNS -13.3% | SF-539 CNS -25.8% | HCT-15 colon 9.94% | HT29 colon -22% | SNB-75 CNS -7.27% | U251 CNS 5.4% | SK-MEL-5 melanoma -31.9%

O=S(=O)(c1cccc(NC2=Nc3cccc4cccc2c34)c1)N1CCCC1
inactive: DU-145 prostate 90.4% | K-562 leukemia 19.3% | MALME-3M melanoma 64.1% | MDA-MB-231 breast 77.1% | SF-268 CNS 79.1% | SF-295 CNS 59% | SF-539 CNS 74.9% | UACC-257 melanoma 64.9% | M14 melanoma 69.5% | HCT-15 colon 60.4% | HT29 colon 67.4% | SNB-75 CNS 73.3% | SNB-19 CNS 77.8% | U251 CNS 65.7% | PC-3 prostate 52.4% | SK-MEL-5 melanoma 44.7% | UACC-62 melanoma 51.7% | LOX IMVI melanoma 66.7% | SK-MEL-28 melanoma 81.4%

CCOC(=O)c1cnc2c(cnn2CC)c1NN=C(C)C
inactive: DU-145 prostate 100% | K-562 leukemia 62.9% | MALME-3M melanoma 99.7% | MDA-MB-231 breast 91.6% | SF-268 CNS 92.4% | SF-295 CNS 96.1% | SF-539 CNS 94.8% | UACC-257 melanoma 113% | M14 melanoma 106% | HCT-15 colon 86% | HT29 colon 84.7% | SNB-75 CNS 69% | SNB-19 CNS 87.6% | U251 CNS 90.4% | PC-3 prostate 98.4% | SK-MEL-5 melanoma 90.4% | UACC-62 melanoma 79.3% | LOX IMVI melanoma 90.7% | SK-MEL-28 melanoma 113%

CC(=O)c1c[nH]c2ccc(-c3ccnc(Nc4ccc(NC(=O)C5CCCC5)c(CN5CCOCC5)c4)n3)cc12
inactive: U251 CNS 10.7%
active: DU-145 prostate -1.77% | K-562 leukemia 5.74% | MALME-3M melanoma -81.8% | MDA-MB-231 breast -8.4% | SF-268 CNS -41.7% | SF-295 CNS -46.2% | SF-539 CNS -84.6% | UACC-257 melanoma -27.5% | M14 melanoma -67.7% | HCT-15 colon -21.9% | HT29 colon 6.97% | SNB-75 CNS -81.4% | SNB-19 CNS -6.49% | PC-3 prostate 2.51% | SK-MEL-5 melanoma -74.6% | UACC-62 melanoma -90.1% | LOX IMVI melanoma -54.2% | SK-MEL-28 melanoma -62.4%

O=S(=O)(NCCCNc1nccc(-c2c(-c3ccccc3)nc3occn23)n1)c1ccc(Cl)cc1
inactive: DU-145 prostate 85.5% | K-562 leukemia 50.6% | MALME-3M melanoma 91.8% | MDA-MB-231 breast 93.3% | SF-268 CNS 80% | SF-295 CNS 93.3% | SF-539 CNS 110% | UACC-257 melanoma 105% | M14 melanoma 71% | HCT-15 colon 79.8% | HT29 colon 47.5% | SNB-75 CNS 95.6% | SNB-19 CNS 97.8% | U251 CNS 86.6% | PC-3 prostate 72.1% | SK-MEL-5 melanoma 70.3% | UACC-62 melanoma 68.8% | LOX IMVI melanoma 72.7% | SK-MEL-28 melanoma 90%

CC1=CC2(C)/C=C(C)/C=C\CC(O)/C=C3/C=CC(=C4C(=O)OC2(CC1C)C4=O)OC3 (centres undefined)
active: DU-145 prostate -85.4% | K-562 leukemia 2.75% | MALME-3M melanoma -96.3% | SF-268 CNS -22.4% | SF-539 CNS -82.1% | UACC-257 melanoma -57% | M14 melanoma -77.1% | HCT-15 colon -56.9% | HT29 colon -6.52% | U251 CNS -50.2% | PC-3 prostate -8.09% | UACC-62 melanoma 6.46% | LOX IMVI melanoma -89.1% | SK-MEL-28 melanoma -87.6%
inactive: MDA-MB-231 breast 24.2% | SF-295 CNS 41.4% | SNB-75 CNS 53.3% | SNB-19 CNS 56.4% | SK-MEL-5 melanoma 56.7%

COc1cc(-c2cc(=O)oc3cc(O)ccc23)cc(OC)c1OC
inactive: DU-145 prostate 96.3% | K-562 leukemia 66.2% | MALME-3M melanoma 90.1% | MDA-MB-231 breast 89.3% | SF-268 CNS 88.7% | SF-295 CNS 93.4% | SF-539 CNS 93.4% | UACC-257 melanoma 99.3% | M14 melanoma 98.3% | HCT-15 colon 91.3% | HT29 colon 95.1% | SNB-75 CNS 74.5% | SNB-19 CNS 95.3% | U251 CNS 96.7% | PC-3 prostate 71.9% | SK-MEL-5 melanoma 91.4% | UACC-62 melanoma 88.1% | LOX IMVI melanoma 97.1% | SK-MEL-28 melanoma 99.3%

COc1ccc(C(=O)c2cc3c(N)c(C(=O)Nc4cccc(Cl)c4C)sc3nc2C)cc1
active: DU-145 prostate 9.62% | K-562 leukemia 2.9% | SF-539 CNS -10.2% | M14 melanoma 5.63% | HT29 colon 6.48% | SNB-75 CNS -7.69% | SK-MEL-5 melanoma -23.8%
inactive: MALME-3M melanoma 54.5% | MDA-MB-231 breast 15% | SF-268 CNS 18.4% | SF-295 CNS 26.5% | UACC-257 melanoma 57.6% | HCT-15 colon 15.9% | SNB-19 CNS 39.9% | U251 CNS 14.4% | PC-3 prostate 21.7% | UACC-62 melanoma 32% | LOX IMVI melanoma 21.9% | SK-MEL-28 melanoma 63.3%

COc1ccc(C(=O)c2cc3c(N)c(C(=O)Nc4cccc5ccccc45)sc3nc2C)cc1
inactive: MALME-3M melanoma 55% | MDA-MB-231 breast 15.7% | SF-268 CNS 29.1% | SF-295 CNS 19.7% | UACC-257 melanoma 55.8% | M14 melanoma 11.6% | HCT-15 colon 18.9% | SNB-19 CNS 30.4% | U251 CNS 10.5% | PC-3 prostate 24.5% | UACC-62 melanoma 31.8% | LOX IMVI melanoma 23.7% | SK-MEL-28 melanoma 59.3%
active: DU-145 prostate 9.48% | K-562 leukemia 7.36% | SF-539 CNS -9.85% | HT29 colon -68.5% | SNB-75 CNS -11.3% | SK-MEL-5 melanoma -12.3%

Brc1ccc(C2CC(c3cccc(Nc4ccncc4)c3)=NN2c2ccccc2)cc1 (centres undefined)
inactive: DU-145 prostate 88.7% | MALME-3M melanoma 66.7% | MDA-MB-231 breast 84.4% | SF-268 CNS 103% | SF-295 CNS 89% | SF-539 CNS 84.4% | UACC-257 melanoma 84% | M14 melanoma 101% | HCT-15 colon 13.5% | SNB-75 CNS 79.6% | SNB-19 CNS 94.3% | U251 CNS 32.1% | PC-3 prostate 52.4% | SK-MEL-5 melanoma 82.2% | UACC-62 melanoma 98.6% | LOX IMVI melanoma 53.4% | SK-MEL-28 melanoma 73.3%
active: K-562 leukemia 4.05% | HT29 colon 4.59%

S=c1[nH]cccc1-c1nnc2n1Nc1nc3ccccc3cc1CS2
inactive: DU-145 prostate 120% | K-562 leukemia 99.5% | MALME-3M melanoma 97.1% | MDA-MB-231 breast 92.9% | SF-268 CNS 101% | SF-295 CNS 112% | SF-539 CNS 96.1% | UACC-257 melanoma 110% | M14 melanoma 101% | HCT-15 colon 108% | HT29 colon 106% | SNB-75 CNS 82.8% | SNB-19 CNS 94.8% | U251 CNS 103% | PC-3 prostate 107% | SK-MEL-5 melanoma 97.4% | UACC-62 melanoma 91.2% | LOX IMVI melanoma 98.6% | SK-MEL-28 melanoma 111%

Cn1c(COC(=O)NCCN2CCOCC2)nc2c(N3CCOCC3)nc(-c3ccccc3)nc21
inactive: SF-295 CNS 57% | SNB-19 CNS 48.7%
active: DU-145 prostate -81.6% | K-562 leukemia 0.451% | MALME-3M melanoma -91.9% | MDA-MB-231 breast -88.9% | SF-268 CNS -36.8% | SF-539 CNS -98.7% | UACC-257 melanoma -46.6% | M14 melanoma -75.9% | HCT-15 colon -39.4% | HT29 colon -58.1% | SNB-75 CNS -3.92% | U251 CNS -52.5% | PC-3 prostate -71.2% | SK-MEL-5 melanoma -93.6% | UACC-62 melanoma -93.6% | LOX IMVI melanoma -87.2% | SK-MEL-28 melanoma -97.6%

Source: PubChem BioAssay (NCI)
